Laboratory results published in PubChem BioAssay (NCATS).
Inconclusive results are not listed. Activity calls are given as the source filed them. Calls come from the whole dose curve; as a rule, active = well fitted curve in the direction sought with a large enough effect; inconclusive = small, poorly fitted or top-dose-only effect, or another doubt; inactive = no such curve, though single readings can be large; an effect the other way counts as inactive or inconclusive.

What was measured:
CRL-7250 = normal cell line; assay: Cytotoxic Profiling of Annotated Libraries Using Quantitative High-Throughput Screening (AID 1296008); details: Five cell lines viability, CellTiter-Glo ATP luminescence, 48-72 h; max response: active compounds read low; note: nearly all actives have a fitted effect of over 60% in size; for max response: % is set by controls: 0 for no effect and ±100 for the full control effect
How it was run: (§1)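 Cytotoxicity was measured as CellTiter-Glo ATP luminescence, read after 10 min at room temperature. Compound treatment of the cells lasted 48 or 72 hr at 37 degrees Celsius in a qHTS format.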

HaCat [1] = assay: as above; details: Five cell lines viability, CellTiter-Glo ATP luminescence, 48-72 h; max response: active compounds read low
How it was run: as §1

KB-3-1 = assay: as above; details: Five cell lines viability, CellTiter-Glo ATP luminescence, 48-72 h; max response: active compounds read low
How it was run: as §1

NIH3T3 [2] = assay: as above; details: Five cell lines viability, CellTiter-Glo ATP luminescence, 48-72 h; max response: active compounds read low
How it was run: as §1

HACAT [3] = assay: qHTS assay to identify novel small-molecules to repurpose for Merkel cell carcinoma treatment (AID 1296009); details: MCC and control cell lines, CellTiter-Glo viability, 72 h; at 44.8 µM (top of the series) unless noted; note: nearly all actives have a fitted effect of over 60% in size
How it was run: (§2)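 Cell viability, measured as CellTiter-Glo luminescence, was normalized between DMSO and no-cell wells. The cells had been exposed to 8- or 11-point compound dilutions for 72 hr at 37 degree celsius.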

NIH3T3 [4] = assay: as above; details: MCC and control cell lines, CellTiter-Glo viability, 72 h; series mostly up to 44.8 µM
How it was run: as §2

C33A = assay: Primary qHTS to identify gynecologic anti-cancer compounds using libraries of approved drugs and bioactive compounds (AID 1345084); details: Gynecologic cancer cell panel viability, ATPlite luminescence, 48 h; series mostly up to 57.5 µM; note: % is set by controls: 0 for no effect and ±100 for the full control effect; nearly all actives have a fitted effect of over 55% in size
How it was run: (§3)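 ATP-based viability (ATPlite), 1,000 cells/well, 16 h pre-incubation, 48 h compound at 37 C, 5% CO2, 15 min RT before read.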

CASKI = assay: as above; details: Gynecologic cancer cell panel viability, ATPlite luminescence, 48 h; series mostly up to 57.5 µM
How it was run: as §3

Es-2 = assay: as above; details: Gynecologic cancer cell panel viability, ATPlite luminescence, 48 h; series mostly up to 57.5 µM
How it was run: as §3

HeLa = assay: as above; details: Gynecologic cancer cell panel viability, ATPlite luminescence, 48 h; series mostly up to 57.5 µM
How it was run: as §3

Hek293T = assay: as above; details: Gynecologic cancer cell panel viability, ATPlite luminescence, 48 h, control line for the selectivity index; series mostly up to 57.5 µM
How it was run: as §3

JEG-3 = assay: as above; details: Gynecologic cancer cell panel viability, ATPlite luminescence, 48 h; series mostly up to 57.5 µM
How it was run: as §3

OV90 = assay: as above; details: Gynecologic cancer cell panel viability, ATPlite luminescence, 48 h; series mostly up to 57.5 µM
How it was run: as §3

CAOV3 = assay: as above; details: Gynecologic cancer cell panel viability, ATPlite luminescence, 48 h; series mostly up to 57.5 µM
How it was run: as §3

COc1cc(/C=C2\CC[C@H]3COC[C@@H](c4cc(F)c(F)c(F)c4)N3C2=O)ccc1-n1cnc(C)c1
inactive: max response (CRL-7250) 3.12% | outcome (HaCat [1]) | outcome (KB-3-1) | outcome (NIH3T3 [2]) | outcome (HACAT [3]) | Potency (NIH3T3 [4]) | Potency (C33A) | Potency (CASKI) | Potency (Es-2) | Potency (HeLa) | Potency (Hek293T) | Potency (JEG-3) | Potency (OV90)

CN1CC[C@@H](c2c(O)cc(O)c3c(=O)cc(-c4ccc(C(F)(F)F)cc4Cl)oc23)[C@@H]1CO
inactive: outcome (CRL-7250) | outcome (HaCat [1]) | max response (KB-3-1) 5.55% | max response (NIH3T3 [2]) -4.65% | outcome (HACAT [3]) | Potency (C33A) | Potency (CAOV3) | Potency (CASKI) | Potency (Es-2) | Potency (HeLa) | Potency (Hek293T) | Potency (JEG-3) | Potency (OV90)

O=c1cc(OCc2ccc(F)cc2)ccn1-c1ccc(OCCN2CCCC2)cc1
inactive: max response (CRL-7250) -11.7% | outcome (HaCat [1]) | max response (KB-3-1) -29.6% | max response (NIH3T3 [2]) -16.9% | outcome (HACAT [3]) | Potency (C33A) | Potency (CAOV3) | Potency (CASKI) | Potency (Es-2) | Potency (HeLa) | Potency (Hek293T) | Potency (JEG-3) | Potency (OV90)

COC(=O)/C=C/C=C/C(=O)OC1C=C2COC(=O)C2(O)C2(C)CCCC(C)(C)C12 (centres undefined)
inactive: outcome (CRL-7250) | outcome (HaCat [1]) | max response (KB-3-1) 4.64% | max response (NIH3T3 [2]) -4.83% | outcome (HACAT [3]) inactive [at 17.4 µM] | Potency (C33A) | Potency (CAOV3) | Potency (CASKI) | Potency (Es-2) | Potency (HeLa) | Potency (Hek293T) | Potency (JEG-3) | Potency (OV90)

CC(=O)O[C@@H]1CC[C@@]2(C)[C@H](CC[C@@H]3[C@@H]2C[C@H](OC(C)=O)[C@]2(C)[C@@H](C(C)=O)CC[C@@H]32)C1
inactive: max response (CRL-7250) -9.5% | outcome (HaCat [1]) | max response (KB-3-1) -28.9% | max response (NIH3T3 [2]) -22.7% | outcome (HACAT [3]) | Potency (C33A) | Potency (CAOV3) | Potency (CASKI) | Potency (Es-2) | Potency (HeLa) | Potency (Hek293T) | Potency (JEG-3) | Potency (OV90)

C=C1C(=O)O[C@@H]2/C=C(\CO)CC/C=C(\CO)[C@H](OC(C)=O)C(OC(=O)C(C)CC)C12 (some centres undefined)
inactive: max response (CRL-7250) -5.38% | outcome (HaCat [1]) | outcome (KB-3-1) | max response (NIH3T3 [2]) -1.91% | outcome (HACAT [3]) inactive [at 17.4 µM] | Potency (C33A) | Potency (CAOV3) | Potency (CASKI) | Potency (Es-2) | Potency (HeLa) | Potency (Hek293T) | Potency (JEG-3) | Potency (OV90)

CCNC(=O)N1CCCN(c2ccc(C(=O)NCCc3ccc(Cl)cc3Cl)cc2NC(=O)c2cccc(Cl)c2)CC1
inactive: max response (CRL-7250) -3.91% | outcome (HaCat [1]) | max response (KB-3-1) -2.47% | max response (NIH3T3 [2]) 2.92% | outcome (HACAT [3]) | Potency (C33A) | Potency (CAOV3) | Potency (CASKI) | Potency (Es-2) | Potency (HeLa) | Potency (Hek293T) | Potency (JEG-3) | Potency (OV90)

CCc1ccc(-c2nc(CSCC(=O)NCCc3ccccc3)c(C)o2)cc1
inactive: max response (CRL-7250) 2.64% | outcome (HaCat [1]) | max response (KB-3-1) -10.3% | max response (NIH3T3 [2]) -12.1% | outcome (HACAT [3]) | Potency (C33A) | Potency (CAOV3) | Potency (CASKI) | Potency (Es-2) | Potency (HeLa) | Potency (Hek293T) | Potency (JEG-3) | Potency (OV90)

O=S(=O)(Cc1ccccc1)Nc1ccc(-c2ccc3c(cnn3-c3ccc(F)cc3)c2)c(C(F)(F)F)c1
inactive: max response (CRL-7250) -4.69% | outcome (HaCat [1]) | max response (KB-3-1) -15.9% | max response (NIH3T3 [2]) -4.39% | outcome (HACAT [3]) | Potency (C33A) | Potency (CAOV3) | Potency (CASKI) | Potency (Es-2) | Potency (HeLa) | Potency (Hek293T) | Potency (JEG-3) | Potency (OV90)

COc1c(CCC(=O)O)cccc1O[C@@H]1O[C@H](CO)[C@@H](O)[C@H](O)[C@H]1O
inactive: outcome (CRL-7250) | outcome (HaCat [1]) | max response (KB-3-1) 0.734% | max response (NIH3T3 [2]) 0.319% | outcome (HACAT [3]) | Potency (C33A) | Potency (CAOV3) | Potency (CASKI) | Potency (Es-2) | Potency (HeLa) | Potency (Hek293T) | Potency (JEG-3) | Potency (OV90)

CC12CCC3C1C(c1c(cc(O)c(C(=O)c4ccccc4)c1O)O2)C3(C)C (centres undefined)
inactive: max response (CRL-7250) 3.27% | outcome (HaCat [1]) | max response (KB-3-1) -20.8% | max response (NIH3T3 [2]) -2.16% | outcome (HACAT [3]) | Potency (C33A) | Potency (CAOV3) | Potency (CASKI) | Potency (Es-2) | Potency (HeLa) | Potency (Hek293T) | Potency (JEG-3) | Potency (OV90)

CN(C)CCOc1cc(NS(=O)(=O)c2c(Cl)cc(C(F)(F)F)cc2Cl)ccc1Cl
inactive: max response (CRL-7250) 2.92% | outcome (HaCat [1]) | max response (KB-3-1) -11% | outcome (NIH3T3 [2]) | outcome (HACAT [3]) | Potency (C33A) | Potency (CAOV3) | Potency (CASKI) | Potency (Es-2) | Potency (HeLa) | Potency (Hek293T) | Potency (JEG-3) | Potency (OV90)

C=C1CC2OC(=O)C(=C)C2C(O)/C=C(\C)CCC1O (centres undefined)
inactive: max response (CRL-7250) -0.668% | outcome (HaCat [1]) | max response (KB-3-1) 5.02% | max response (NIH3T3 [2]) -10.3% | outcome (HACAT [3]) | Potency (C33A) | Potency (CAOV3) | Potency (CASKI) | Potency (Es-2) | Potency (HeLa) | Potency (Hek293T) | Potency (JEG-3) | Potency (OV90)
